Assays:
Test in all cases: PBM binding z-score (relative to random genomic background probes); higher = stronger binding; sequences stand for … in GC…GCGATTGACAGCGTAGAATGAAGG
[1] = test system: RARb homodimer (NR concentration 270 nM)
In short: (§1)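 Probes were double-stranded and carried 34-nt variable regions with direct-repeat seeds, single-nucleotide variants, half-site ablations and random human genomic background sequences, printed on custom Agilent 4×180K protein-binding microarrays. Arrays were incubated 1 h with ligand-free nuclear receptor dimers in PBS pH 7.4, 2% milk, 0.02% Triton X-100, 1 mM DTT, 0.2 mg/mL BSA and 0.4 mg/ml salmon testes DNA. Antibodies against each partner (one per run) detected binding, and scanned fluorescence was regression-normalized. Binding z-scores use the random background probes as reference.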

[2] = test system: RARg:RXRa (NR concentration 270 nM, RXRa partner concentration 90 nM)
In short: as §1

[3] = test system: RARg homodimer (NR concentration 270 nM)
In short: as §1

[4] = test system: RXRa DBDmut IVT, anti-RXR (DBD mutation: RXRa K156A/R161A, NR concentration 90 nM)
In short: as §1

[5] = test system: RXRa homodimer (NR concentration 180 nM)
In short: as §1

[6] = test system: THRa:RXRa (NR concentration 90 nM, RXRa partner concentration 90 nM)
In short: as §1

[7] = test system: THRa homodimer (NR concentration 90 nM)
In short: as §1

[8] = test system: VDR homodimer (NR concentration 270 nM)
In short: as §1

| Sequence | PBM binding z-score [1] | PBM binding z-score [2] | PBM binding z-score [3] | PBM binding z-score [4] | PBM binding z-score [5] | PBM binding z-score [6] | PBM binding z-score [7] | PBM binding z-score [8] |
| --- | --- | --- | --- | --- | --- | --- | --- | --- |
| ATCTCTAAGTAAAAGTTCAGTGAATCCCGAGGAT | 2.23 | 1.54 | 1.99 | 1.09 | 0.961 | 0.533 | -0.127 | 1.62 |
| ATCGAAAGGTCGACGAGGTCAGTATACACCGTTT | 4.63 | 5.73 | 5.72 | 2.48 | 5.75 | 4.67 | 2.54 | 4.57 |
| TTACCAAGGTGCAAGGTCGTTGATGCACGCCTTG | 1.21 | 0.66 | 0.411 | 1.33 | 1.54 | 1.62 | 0.68 | 2.9 |
| GCTTGTAGATCAAGGTTATGAAAGACTAAGCTAA | 0.411 | 0.306 | 0.25 | -0.2 | 0.623 | 1.36 | -0.196 | -0.036 |
| CATACTGGGCCACGAAAGGTCATTGATTCAGTGA | 4.71 | 4.59 | 4.63 | 0.963 | 4.9 | 3.87 | 1.47 | 2.45 |
| TGAATGAGGTTAAAGATCAGGGAGCGTGGCGTCG | 0.534 | 1.95 | 0.676 | 0.869 | 3.86 | 2.43 | 0.271 | -0.0422 |
| ATCTCTTGGTAAAGATAGTTCAGTGAATGCAAAT | 1.23 | 0.592 | 0.734 | 0.404 | 0.246 | 0.575 | 0.156 | 0.713 |
| GCTAGTTGGTCAGTAAAAGGTCACACAACGGTCG | 5.29 | 5.75 | 5.52 | 0.797 | 5.56 | 3.76 | 1.74 | 1.75 |
| AGAACGAGGGCACGCGGAGTTGATAGCAGAGTAG | 1.42 | 2.32 | 2.41 | 1.91 | 1.66 | 1.82 | -0.0223 | 1.18 |
| GCTAGTTGGTAAGTAAAAGGTCACACACCGGTCG | 5.2 | 4.96 | 4.06 | 0.677 | 4.99 | 3.48 | 1.73 | 1.63 |
| TGTCACAGTTCAAAGGTAACGTAAGTATCCACAC | 1.81 | 3.57 | 2.54 | 2.93 | 4.82 | 2.74 | -0.0814 | 2.33 |
| CGTCCAAGGTTAGAGAGGTCAGTGAATGCCGAGT | 4.23 | 3.53 | 4.13 | 1.67 | 3.43 | 3.22 | 1.3 | 3.15 |
| TCCCGGAGGACACGAAAGGTCAGAGCTCGACATC | 4.78 | 4.89 | 5.23 | 0.811 | 3.89 | 3.88 | 1.31 | 0.948 |
| GATACAGTGTCAAGGCCAGAGTACGCGTATTGAT | 1.04 | 0.527 | 1.03 | 0.061 | 0.517 | 0.471 | -0.196 | 0.431 |
| GCTCGGAGGACAAGGGCAGAGCTTTGTCCGTAGA | 0.567 | -0.153 | 0.628 | -0.927 | -0.428 | 0.387 | -0.399 | -0.558 |
| TCATATAGGTCAAGGTGAAAGTCGAACGATATGA | 3.84 | 5.31 | 5.43 | 1.56 | 5.05 | 3.47 | 1.36 | 0.356 |
| CCTGTTAGGTCATGGTCAGCTAATCTACAGTATG | 3.36 | 4.05 | 4.61 | 2 | 2.89 | 3.73 | 2.91 | 0.791 |
| CAAACTAGGTCACAGATGTCAAAGTCCGTGCGTA | 3.51 | 4.42 | 4.89 | 2.36 | 3.86 | 3.36 | 1.68 | 1.91 |
| GGAACGAGGGCAAGGTTGATAGCATCTGTCGACG | 1.67 | 1.67 | 1.88 | 1.72 | 1.32 | 1.45 | 0.156 | 1.39 |
| CAAACTAGGGCAAGAGGTCAAAGTCCGCTTCCCG | 5.19 | 6.21 | 5.15 | 1.74 | 6.17 | 3.87 | 1.23 | 3.3 |
| GAATATAGGTAATACAAGGTGAAAGTCCGATTGT | 1.27 | 0.944 | 0.872 | 0.644 | 0.89 | 4.2 | 1.38 | 0.435 |
| AGAATGAGGTTATCAAAGATCAGGGAAACGCTTG | 0.294 | 1.47 | 1.24 | 1.49 | 2.28 | 2.58 | 0.571 | 0.495 |
| TATTGTAGATCAATAGAGGTTAAGAAAGTGCGCT | 1.44 | 1.05 | 0.855 | -0.302 | 1.36 | 2.32 | -0.234 | 0.323 |
| CCTATTAGTTGACCATAAGGGCAACCTAAGCTCG | 2.22 | 1.47 | 1.24 | 0.437 | 0.949 | 2.16 | 1.8 | 0.755 |
| TCATATAGGTAAATCCTAGGTGAAAGTCCGATCT | 0.18 | 0.491 | 0.396 | 1.37 | 0.983 | 1.96 | 0.368 | -0.253 |
